Assay results published in PubChem BioAssay AID1159580 (chemical genetic matrix, 2015).
“And” between values parts separate entries of the source, which are not always exact repeats. Equal values may be shown once. Out of some 5,500 compounds screened, about 2,000 (36%) were called active. Another 18% or so got no clear call; they are omitted. Rule as the data show it: active = normalized growth mostly below about 0.91 (no sharp cut-off); inconclusive = no clear call, values can overlap the other calls; inactive = mostly above about 0.92. The list shows a part of the results.

Assay: chemical genetic growth profiling, strain panel (AID 1159580);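 also: tested at 20 µM; growth read once vehicle control cultures reached saturation at 30 °C; 1 = growth at the plate median or of vehicle wells; lower values mean less growth of the strain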
Settings: S. cerevisiae deletion strains, growth OD

Measured: normalized growth

COc1cc(NC(C)CCCN)c2ncccc2c1 (configuration not stated)
active: locus YER155C, strain BEM2 (second series), active compounds read low 0.859
inactive: locus YAL013W, strain DEP1, active compounds read low 1 | locus YAL021C, strain ccr4, active compounds read low 0.972 | locus YAL026C, strain drs2, active compounds read low 1.02 | locus YAL030W, strain snc1, active compounds read low 0.999 | locus YBL061C, strain skt5, active compounds read low 1 | locus YBR009C, strain hhf1, active compounds read low 1.07 | locus YBR021W, strain FUR4, active compounds read low 0.988 | locus YBR023C, strain chs3, active compounds read low 1.02 | locus YBR171W, strain sec66, active compounds read low 1.01 | locus YBR229C, strain ROT2, active compounds read low 1 | locus YBR231C, strain swc5, active compounds read low 0.984 | locus YBR279W, strain paf1, active compounds read low 1.01 | locus YCL011C, strain gbp2, active compounds read low 1.01 | locus YCL016C, strain dcc1, active compounds read low 1.02 | locus YCL029C, strain bik1, active compounds read low 1.02 | locus YCL061C, strain MRC1, active compounds read low 1 | locus YCL069W, strain vba3, active compounds read low 1.01 | locus YCR088W, strain abp1, active compounds read low 1 | locus YDL005C, strain med2, active compounds read low 1 | locus YDL035C, strain GPR1, active compounds read low 1 | locus YDL040C, strain nat1, active compounds read low 1 | locus YDL074C, strain BRE1, active compounds read low 1.01 | locus YDL101C, strain DUN1, active compounds read low 1.02 | locus YDL134C, strain PPH21, active compounds read low 1.01 | locus YDL185W, strain tfp1, active compounds read low 1.01 | locus YDL192W, strain arf1, active compounds read low 1.01 | locus YDR001C, strain nth1, active compounds read low 1.01 | locus YDR069C, strain doa4, active compounds read low 0.977 | locus YDR101C, strain arx1, active compounds read low 1 | locus YDR137W, strain rgp1, active compounds read low 1.03 | locus YDR150W, strain NUM1, active compounds read low 1.01 | locus YDR159W, strain sac3, active compounds read low 0.993 | locus YDR162C, strain NBP2, active compounds read low 1.01 | locus YDR195W, strain ref2 0.99 | locus YDR297W, strain sur2, active compounds read low 1 | locus YDR318W, strain mcm21, active compounds read low 1 | locus YDR334W, strain swr1, active compounds read low 1.01 | locus YDR335W, strain msn5, active compounds read low 1 | locus YDR388W, active compounds read low 1.02 | locus YDR392W, strain spt3, active compounds read low 0.875 | locus YDR502C, strain sam2, active compounds read low 1 | locus YEL003W, strain gim4, active compounds read low 1.01 | locus YEL037C, strain rad23, active compounds read low 1.02 | locus YEL061C, strain CIN8 (second series), active compounds read low 1 | locus YEL061C, strain CIN8, active compounds read low 1 | locus YER015W, strain faa2, active compounds read low 0.989 | locus YER016W, strain bim1, active compounds read low 0.995 | locus YER110C, active compounds read low 1.01 | locus YER111C, strain swi4, active compounds read low 1.01 | locus YER155C, strain BEM2, active compounds read low 0.999 | locus YER167W, strain BCK2, active compounds read low 1.01 | locus YFR010W, strain ubp6, active compounds read low 1.01 | locus YGL078C, strain dbp3, active compounds read low 1.01 | locus YGL086W, strain mad1, active compounds read low 0.981 | locus YGL167C, strain pmr1, active compounds read low 1.01 | locus YGL173C, strain kem1, active compounds read low 1.02 | locus YGL227W, strain vid30, active compounds read low 0.999 | locus YGL240W, strain doc1, active compounds read low 0.985 | locus YGL248W, strain PDE1, active compounds read low 1.01 | locus YGL253W, strain hxk2, active compounds read low 1.03 | locus YGR078C, strain PAC10, active compounds read low 1.02 | locus YGR135W, strain pre9, active compounds read low 0.991 | locus YGR229C, strain SMI1, active compounds read low 1.01 | locus YGR252W, strain gcn5, active compounds read low 0.961 | locus YHR013C, strain ard1, active compounds read low 1 | locus YHR027C, strain rpn1, active compounds read low 1.03 | locus YHR030C, strain SLT2, active compounds read low 1.01 and 1.05 | locus YHR079C, strain IRE1 (second series), active compounds read low 1.01 | locus YHR079C, strain IRE1, active compounds read low 1.05 | locus YHR094C, strain hxt1, active compounds read low 1.01 | locus YHR129C, strain ARP1, active compounds read low 1 | locus YHR142W, strain chs7, active compounds read low 1.05 | locus YHR200W, strain rpn10, active compounds read low 1 | locus YIL066C, strain RNR3, active compounds read low 1.01 | locus YIL073C, strain SPO22, active compounds read low 1.1 | locus YIL125W, strain kgd1, active compounds read low 1.01 | locus YIR030C, strain dcg1, active compounds read low 1.01 | locus YJL092W, strain hpr5, active compounds read low 0.995 | locus YJL095W, strain BCK1 (second series), active compounds read low 1.02 | locus YJL095W, strain BCK1, active compounds read low 1 and 1.03 | locus YJL115W, strain asf1, active compounds read low 1.01 | locus YJL129C, strain trk1, active compounds read low 1.04 | locus YJL134W, strain LCB3, active compounds read low 1 | locus YJL154C, strain vps35, active compounds read low 1 | locus YJL164C, strain tpk1, active compounds read low 1.04 | locus YJL166W, strain qcr8, active compounds read low 0.964 | locus YJL168C, strain set2, active compounds read low 1.01 | locus YJL187C, strain SWE1 (second series), active compounds read low 1.02 | locus YJL187C, strain SWE1, active compounds read low 0.998 | locus YJR043C, strain POL32, active compounds read low 0.995 | locus YJR066W, strain TOR1, active compounds read low 0.977
